Experimental data reported in PubChem BioAssay (NCI).
About 83,000 compounds went through this panel and 20% of them were active in at least one assay; those are over-represented in the sample as a whole.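 Growth was measured after 48 h exposure to one concentration of compound in 96-well plates. Values under 10 count as active.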 Unmarked numbers belong to inactive results. The source made the active and inactive calls.

These compounds were tested on MOLT-4 leukemia (assay: NCI-60 one-dose screen, 48 h (100 = growth as untreated, 0 = no growth, -100 = all killed)). Conditions: 10 µM unless noted.

Compared with `Nc1ccc(C2=Nc3cccc4cccc(c34)S2)cc1`, `Nc1ccccc1-c1ccc([N+](=O)[O-])cc1` is lower in growth: 82.2% for the first, 30.5% for the second.

Going from `COc1cc2c(cc1OCCCOc1ccc(-c3cc4ccccc4c4ccccc34)cc1)N=C[C@@H]1CCCN1C2=O` to `COc1cc(C2C=C(c3ccc(C)cc3)Nc3nc(SC)[nH]c(=O)c32)ccc1Oc1ccnc2cc(Cl)ccc12` (centres undefined), the growth rises from 17.4% to 63.9%.

Compared with `O=C(CCc1nnc(Cn2ccnc2)o1)c1nc2ccccc2[nH]1`, `COc1ccc2[nH]c(-c3ccccc3)cc2c1` is lower in growth: 92.8% for the first, 53.7% for the second.

First: COc1ccc2[nH]cc(/C=C3/C(=O)Nc4ccc(Cl)cc43)c2c1
Second: CCC1=C(c2ccc(OC)cc2)C(C)Oc2cc(OC(C)=O)ccc21 (centres undefined)
The growth of the first is lower: 39.9% for the first, 76.7% for the second.

First: Cc1cccc(Cl)c1NC(=O)c1ccc2nc(NC(=O)NC3CC(C)(C)NC(C)(C)C3)sc2c1
Second: Cc1c(C(N)=O)sc2ncn(CC(=O)Nc3ccc(Cl)cc3)c(=O)c12
The growth of the first is lower: 70% for the first, 112% for the second.

Going from `NNC(=O)C1CC2c3ccccc3C1c1ccccc12` (centres undefined) to `c1coc([C@@H]2C[C@@H]3Cc4ccc5ccccc5c4N2O3)c1`, the growth falls from 105% to 73.7%.

Compared with `Cn1[nH]cc(/C=N/C(N)=O)c1=O`, `CC(O)c1nc2c(c(=O)n(C)c(=O)n2C)n1C` (centres undefined) is higher in growth: 105% for the first, 117% for the second.

Going from `C=C(C[C@](O)(C(=O)/C=C/c1ccc(Cl)cc1)C(=O)OC)c1ccccc1` to `COc1ccc(/C=N/NC(=O)c2ccc(S(C)(=O)=O)cc2)cc1OC`, the growth rises from 62.9% to 65.9%.

Compared with `COc1ccc(/C=N\Nc2ccc([N+](=O)[O-])cn2)cc1OC`, `COc1cc(/C=C/c2nnc(-c3cc(-c4ccccc4)n[nH]3)o2)cc(OC)c1OC` is lower in growth: 101% for the first, 69% for the second.

Going from `Cc1cc(NC(=O)c2ccc(N)cc2)ccc1N=Nc1ccc2c(O)c(N=Nc3ccc(Cl)c(S(=O)(=O)O)c3)c(S(=O)(=O)O)cc2c1` to `Cc1ccc(NC(=O)Nc2ccc(-c3cccnc3)cc2N2CCC(CO)CC2)cc1`, the growth falls from 99.3% to 17.6%.

Going from `CCC(CCC(C)C1CCC2C3CC=C4CC(O)CCC4(C)C3CCC12C)C(C)C` (centres undefined) (tested in a mixture with another compound) to `Cc1cc(C(C)(C)c2cc(C)c(O)c(CN(C)C)c2)cc(CN(C)C)c1O`, the growth rises from 70.6% to 87.4%.

Compared with `CCN1CCN(c2cc(-c3cn[nH]c3-c3cc(C)cc(OC)c3)nc(-c3cccnc3)n2)CC1`, `COc1ccc(-c2cc(Cc3cccs3)c(=O)n(Cn3cncn3)n2)cc1` is higher in growth: 52% for the first, 93% for the second.

Going from `O=C1OC(c2ccc(-c3ccccc3)cc2)=C/C1=C/c1cccs1` to `O=C1CCCN1C1CCN(Cc2cc3ccccc3[nH]c2=O)c2ccccc21` (centres undefined), the growth falls from 87.3% to 68.7%.

`CCOC(=O)/C=C(/C)Sc1cc(O)c2ccccc2c1O` showed a growth of 33%.

With `O=C(COC(=O)[C@H](C[Se][Se]C[C@H](NC(=O)c1ccc(Br)cc1F)C(=O)OCC(=O)c1ccc(F)cc1)NC(=O)c1ccc(Br)cc1F)c1ccc(F)cc1` the growth was -30% (active).
For `CCCCn1c(Cc2ccc(Cl)cc2)nc2cc(OC)c(OC)cc2c1=O`, the growth was -48.7% (active).
`N#Cc1ccc(NC(=O)Nc2ccc(Oc3ccc(NC(=O)Nc4ccc(C#N)cc4)cc3)cc2)cc1` was tested, and the growth was -58% (active).
With `Oc1ccc(Cc2ccc(O)c(C3CC(c4ccc(Cl)cc4)=NN3)c2)cc1C1CC(c2ccc(Cl)cc2)=NN1` (centres undefined) the growth was -5.34% (active).
In the case of `COc1ncc(-c2ccc3nccc(C#CCN4CCN(S(C)(=O)=O)CC4)c3c2)cc1NS(=O)(=O)c1ccc(F)cc1F`, the growth is reported as -21% (active).
`O=C(Nc1ccc(Cl)cc1)Nc1ccc(Nc2nncc3ccccc23)cc1` was tested, and the growth was -1.61% (active).
`N#Cc1cnc2cc(OC[C@H](O)CO)c(NC(=O)CC3CSSC3)cc2c1Nc1ccc(OCc2cccc(F)c2)c(Cl)c1` was tested, and the growth was -90.1% (active).
For `CCOC(=O)C1=C(C)N2C(=NC3=C(CCC/C3=C\c3ccc(Cl)cc3)C2c2ccc(Cl)cc2)S1` (centres undefined), the growth was -3.87% (active).
For `Oc1ccccc1C=Nc1ccccc1N=Cc1ccccc1O.[Cu+2]`, the growth was 3.28% (active).
`CN(CC(=O)N(Cc1ccc(C2CCCCC2)cc1)c1ccc(C(=O)O)cc1)S(=O)(=O)c1c(F)c(F)c(F)c(F)c1F` was tested, and the growth was -15.9% (active).

What follows are compounds tested on SR leukemia in the same assay as above. Conditions: 10 µM unless noted.

Going from `Nc1ccc(C2=Nc3cccc4cccc(c34)S2)cc1` to `Nc1ccccc1-c1ccc([N+](=O)[O-])cc1`, the growth falls from 57.5% to 34.8%.

Compared with `COc1cc2c(cc1OCCCOc1ccc(-c3cc4ccccc4c4ccccc34)cc1)N=C[C@@H]1CCCN1C2=O`, `COc1cc(C2C=C(c3ccc(C)cc3)Nc3nc(SC)[nH]c(=O)c32)ccc1Oc1ccnc2cc(Cl)ccc12` (centres undefined) is lower in growth: 102% for the first, 75.8% for the second.

Going from `O=C(CCc1nnc(Cn2ccnc2)o1)c1nc2ccccc2[nH]1` to `COc1ccc(-c2cc(Cc3cccs3)c(=O)n(Cn3cncn3)n2)cc1`, the growth falls from 87.7% to 84%.

Compared with `Cc1cccc(Cl)c1NC(=O)c1ccc2nc(NC(=O)NC3CC(C)(C)NC(C)(C)C3)sc2c1`, `Cc1c(C(N)=O)sc2ncn(CC(=O)Nc3ccc(Cl)cc3)c(=O)c12` is lower in growth: 95.6% for the first, 85% for the second.

First: NNC(=O)C1CC2c3ccccc3C1c1ccccc12 (centres undefined)
Second: c1coc([C@@H]2C[C@@H]3Cc4ccc5ccccc5c4N2O3)c1
The growth of the first is higher: 89% for the first, 88.8% for the second.

Compared with `Cn1[nH]cc(/C=N/C(N)=O)c1=O`, `CC(O)c1nc2c(c(=O)n(C)c(=O)n2C)n1C` (centres undefined) is higher in growth: 103% for the first, 125% for the second.

Compared with `CCCCn1c(Cc2ccc(Cl)cc2)nc2cc(OC)c(OC)cc2c1=O`, `COc1ccc(/C=N\Nc2ccc([N+](=O)[O-])cn2)cc1OC` is lower in growth: 59.4% for the first, 52.9% for the second.

First: C=C(C[C@](O)(C(=O)/C=C/c1ccc(Cl)cc1)C(=O)OC)c1ccccc1
Second: Oc1ccccc1C=Nc1ccccc1N=Cc1ccccc1O.[Cu+2]
The growth of the first is lower: 23.3% for the first, 66.3% for the second.

First: CCC1=C(c2ccc(OC)cc2)C(C)Oc2cc(OC(C)=O)ccc21 (centres undefined)
Second: COc1ccc(/C=N/NC(=O)c2ccc(S(C)(=O)=O)cc2)cc1OC
The growth of the first is lower: 53% for the first, 92.5% for the second.

Compared with `O=C(Nc1ccc(Cl)cc1)Nc1ccc(Nc2nncc3ccccc23)cc1`, `Cc1ccc(NC(=O)Nc2ccc(-c3cccnc3)cc2N2CCC(CO)CC2)cc1` is lower in growth: 17.5% for the first, 17.1% for the second.

First: Cc1cc(NC(=O)c2ccc(N)cc2)ccc1N=Nc1ccc2c(O)c(N=Nc3ccc(Cl)c(S(=O)(=O)O)c3)c(S(=O)(=O)O)cc2c1
Second: O=C1OC(c2ccc(-c3ccccc3)cc2)=C/C1=C/c1cccs1
The growth of the first is lower: 66.5% for the first, 91.5% for the second.

Going from `CCC(CCC(C)C1CCC2C3CC=C4CC(O)CCC4(C)C3CCC12C)C(C)C` (centres undefined) (tested in a mixture with another compound) to `Cc1cc(C(C)(C)c2cc(C)c(O)c(CN(C)C)c2)cc(CN(C)C)c1O`, the growth falls from 101% to 74.8%.

Going from `COc1cc(/C=C/c2nnc(-c3cc(-c4ccccc4)n[nH]3)o2)cc(OC)c1OC` to `CCOC(=O)/C=C(/C)Sc1cc(O)c2ccccc2c1O`, the growth falls from 86.4% to 17.1%.

`O=C1CCCN1C1CCN(Cc2cc3ccccc3[nH]c2=O)c2ccccc21` (centres undefined) gave a growth of 73.1%.

In the case of `O=C(COC(=O)[C@H](C[Se][Se]C[C@H](NC(=O)c1ccc(Br)cc1F)C(=O)OCC(=O)c1ccc(F)cc1)NC(=O)c1ccc(Br)cc1F)c1ccc(F)cc1`, the growth is reported as -39.3% (active).
`COc1ccc2[nH]cc(/C=C3/C(=O)Nc4ccc(Cl)cc43)c2c1` was tested, and the growth was 2.51% (active).
For `COc1ccc2[nH]c(-c3ccccc3)cc2c1`, the growth was -14.8% (active).
In the case of `N#Cc1ccc(NC(=O)Nc2ccc(Oc3ccc(NC(=O)Nc4ccc(C#N)cc4)cc3)cc2)cc1`, the growth is reported as 3.43% (active).
`Oc1ccc(Cc2ccc(O)c(C3CC(c4ccc(Cl)cc4)=NN3)c2)cc1C1CC(c2ccc(Cl)cc2)=NN1` (centres undefined) was tested, and the growth was 3.43% (active).
In the case of `COc1ncc(-c2ccc3nccc(C#CCN4CCN(S(C)(=O)=O)CC4)c3c2)cc1NS(=O)(=O)c1ccc(F)cc1F`, the growth is reported as 1.58% (active).
In the case of `CCN1CCN(c2cc(-c3cn[nH]c3-c3cc(C)cc(OC)c3)nc(-c3cccnc3)n2)CC1`, the growth is reported as 7.69% (active).
For `N#Cc1cnc2cc(OC[C@H](O)CO)c(NC(=O)CC3CSSC3)cc2c1Nc1ccc(OCc2cccc(F)c2)c(Cl)c1`, the growth was -72.6% (active).
`CCOC(=O)C1=C(C)N2C(=NC3=C(CCC/C3=C\c3ccc(Cl)cc3)C2c2ccc(Cl)cc2)S1` (centres undefined) was tested, and the growth was -8.47% (active).
`CN(CC(=O)N(Cc1ccc(C2CCCCC2)cc1)c1ccc(C(=O)O)cc1)S(=O)(=O)c1c(F)c(F)c(F)c(F)c1F` was tested, and the growth was -22.1% (active).
